Measurements: PubChem BioAssay AID1220 (Sanford-Burnham Center for Chemical Genomics, 2008)
The whole screen tested about 190,000 compounds, of which about 1,300 (0.68%) were called active. This excerpt belongs to a sample that is enriched for actives. Unmarked numbers belong to inactive results. Rule as the data show it: active = inhibition above about 50%; inactive = the rest.

target: Mannose-6-phosphate isomerase (Homo sapiens) (UniProt P34949); test: human PMI inhibitors, high substrate, primary screen, biochemical, fluorescence intensity, high mannose 6-phosphate (AID 1220); details: recombinant PMI enzyme, coupled fluorescence intensity; at 20 µM; active compounds read high
Sequence (P34949 whole entry, looked up): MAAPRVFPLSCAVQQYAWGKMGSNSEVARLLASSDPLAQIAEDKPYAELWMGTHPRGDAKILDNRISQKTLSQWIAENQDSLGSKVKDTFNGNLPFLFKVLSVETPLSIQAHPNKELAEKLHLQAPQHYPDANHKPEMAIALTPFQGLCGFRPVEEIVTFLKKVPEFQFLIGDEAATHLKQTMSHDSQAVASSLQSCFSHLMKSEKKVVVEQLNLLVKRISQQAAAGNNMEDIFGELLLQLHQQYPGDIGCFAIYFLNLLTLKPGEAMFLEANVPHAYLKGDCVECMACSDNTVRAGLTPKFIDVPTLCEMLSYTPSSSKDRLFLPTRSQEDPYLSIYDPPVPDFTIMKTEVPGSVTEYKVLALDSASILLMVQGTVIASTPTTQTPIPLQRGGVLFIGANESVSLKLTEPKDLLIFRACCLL

Q: For `Cc1ccc(C2C(C#N)=C(N)Oc3cc4c(cc32)OCO4)cc1` (centres undefined), which inhibition is on record?
A: 0.5%

Q: Which inhibition does the source give for `Cc1cccc(NC2=C(NC(=O)c3ccccc3)C(=O)c3ccccc3C2=O)c1` here?
A: 6.2%

Q: With `O=C(CCN1C(=O)c2ccccc2C1=O)N(CCO)Cc1ccccc1` as the compound, how does the inhibition read?
A: 0.1%

Q: For `CCOc1cc(NC(=S)NC)c(OCC)cc1NC(=O)c1ccc(OC)cc1`, which inhibition is on record?
A: 49.8%

Q: For `O=[N+]([O-])c1ccc(-c2ccc(C=Nc3cccc4ccccc34)o2)cc1`, which inhibition is on record?
A: 70% (active)

Q: For `CC1=CC(C)(C)Nc2ccc(OC(=O)c3cccnc3)cc21`, which inhibition is on record?
A: 16%

Q: For `COc1cc(OC)c(C2CC(=O)N3CN(c4ccccc4)CSC3=C2C#N)cc1OC` (centres undefined), which inhibition is on record?
A: 31.4%

Q: How did the inhibition turn out when `CC(=O)Nc1ccccc1OCC(=O)c1cc(C)n(Cc2cccs2)c1C` was run?
A: 17.5%

Q: For `CCCCc1ccc(NC(=S)NCCN2CCOCC2)cc1`, which inhibition is on record?
A: -3.3%

Q: `O=C(CN1CCN(c2ccc(O)cc2)CC1)Nc1cc(S(=O)(=O)N2CCCC2)ccc1Cl` was tested. Which inhibition did it give?
A: 45.4%

Q: How did the inhibition turn out when `O=C(CNc1ccccc1)NNC1=NCCC1` was run?
A: 14.8%

Q: With `COc1ccc(C(C#N)N2CCC(c3ccccc3)=N2)cc1OC` (centres undefined) as the compound, how does the inhibition read?
A: -5.6%

Q: With `CCOC(=O)C1=C(C)N(C)C(=O)NC1c1c(C)nn(-c2ccc(C)cc2)c1Cl` (centres undefined) as the compound, how does the inhibition read?
A: -4%

Q: For `O=C(Cn1nc(-c2ccccc2)ccc1=O)Nc1cccc(NC(=O)c2ccccn2)c1`, which inhibition is on record?
A: -11.7%

Q: With `CC1(C)CC(=O)C(/C=N/c2ncccc2C(=O)O)=C(O)C1` as the compound, how does the inhibition read?
A: -18.7%

Q: For `CC(Sc1nc(NCc2ccccc2)nc(N2CCOCC2)n1)C(=O)Nc1ccccc1` (centres undefined), which inhibition is on record?
A: 12.4%

Q: For `CN1CN(C)c2cccc3cccc1c23`, which inhibition is on record?
A: 48.7%

Q: `COc1cc(OC)c(Cl)cc1N` was tested. Which inhibition did it give?
A: 44.9%

Q: For `CC1(C)Cc2ccccc2C2=C(C(=O)N3CCCCCC3)C(=O)C(=O)N21`, which inhibition is on record?
A: 60.5% (active)

Q: How did the inhibition turn out when `O=C(Nc1ccccc1)C1=C[C@@H](c2ccc(C(F)(F)F)cc2)C[C@@H](OCc2ccc(CO)cc2)O1` was run?
A: 18%

Q: Which inhibition does the source give for `CCSc1nnc(NC(=O)CCc2ccc(OC)cc2)s1` here?
A: 8.9%

Q: With `COC(=O)c1cc(OC)c(OC)cc1NC(=S)Nc1cccc(C(C)=O)c1` as the compound, how does the inhibition read?
A: -8%

Q: For `COCCNC(=O)/C(C#N)=C/c1cc(Br)c(O)c(OC)c1`, which inhibition is on record?
A: 15.5%

Q: With `CCOC(=O)c1ccc(N2C(=O)CC(N3CCOCC3)C2=O)cc1` (centres undefined) as the compound, how does the inhibition read?
A: -0.3%

Q: Which inhibition does the source give for `CSc1ccccc1NC(=O)c1onc(C)c1Cl` here?
A: -2.4%

Q: Which inhibition does the source give for `Cc1ccc(OCCn2c(Br)nc3c2c(=O)n(C)c(=O)n3C)cc1` here?
A: 52.7% (active)

Q: With `Cc1c(NC(=O)CN2CCN(c3ccc(F)cc3)CC2)c(=O)n(-c2ccccc2)n1C` as the compound, how does the inhibition read?
A: 5.8%

Q: Which inhibition does the source give for `Fc1ccccc1COc1ccc2ccccc2c1CNc1nn[nH]n1` here?
A: -1.6%

Q: How did the inhibition turn out when `Cc1ccc(S(=O)(=O)Nc2ccc(O)c3ncccc23)cc1` was run?
A: 27.9%

Q: How did the inhibition turn out when `Cc1c(NC(=O)C2CCCCN2S(=O)(=O)c2ccc(Cl)cc2)c(=O)n(-c2ccccc2)n1C` (centres undefined) was run?
A: 4.8%

Q: Which inhibition does the source give for `CCOC(=O)C1CCCN(C(=O)Nc2cccc(Cl)c2)C1` (centres undefined) here?
A: 2.6%

Q: Which inhibition does the source give for `O=C(C1=C[C@H](c2ccc(C(F)(F)F)cc2)C[C@H](OCCCCO)O1)N1CCOCC1` here?
A: -0.7%

Q: Which inhibition does the source give for `O=C1CNC(=O)/C1=C\c1ccc(O)cc1` here?
A: -3.7%

Q: For `O=C(NCc1cccnc1)Nc1cccc(F)c1`, which inhibition is on record?
A: -2.6%

Q: Which inhibition does the source give for `Cc1ccc(NCN2C(=O)C3C4C=CC(C4)C3C2=O)cc1` (centres undefined) here?
A: 16.9%

Q: Which inhibition does the source give for `Cc1cccc(NCC(=O)c2c(N)n(C)c(=O)n(C)c2=O)c1C` here?
A: 59% (active)

Q: Which inhibition does the source give for `CCOc1ccccc1NC(=O)C1CCN(S(=O)(=O)c2c(C)noc2C)CC1` here?
A: 2.7%

Q: Which inhibition does the source give for `NS(=O)(=O)c1ccc(NCc2c(F)cccc2Cl)cc1` here?
A: 4.6%

Q: For `O=C(NNc1cc(N2CCOCC2)nc(N2CCOCC2)n1)c1ccc(Cl)c(Cl)c1`, which inhibition is on record?
A: 48.8%

Q: Which inhibition does the source give for `Cc1c(/C=N\NC(=O)c2csc3ccccc23)cnn1C` here?
A: 2.4%

Q: With `O=C(O)COc1ccc(/C=N/n2cnc3scc(-c4cccs4)c3c2=O)cc1` as the compound, how does the inhibition read?
A: -8.8%

Q: `Cc1ccc(C)c(S(=O)(=O)Nc2ccccc2C(=O)Nc2cc(C)on2)c1` was tested. Which inhibition did it give?
A: 8.8%

Q: How did the inhibition turn out when `O=C(CSC1=NCCS1)Nc1cccc2ccccc12` was run?
A: 2.9%

Q: For `CCOC(=O)c1sc(NC(=S)NC(=O)c2ccccc2Cl)c(C(=O)OCC)c1C`, which inhibition is on record?
A: 5.4%

Q: Which inhibition does the source give for `CCC(=O)NC(c1ccccc1OC)c1ccc2cccnc2c1O` (centres undefined) here?
A: 50.2% (active)

Q: For `COc1ccc2c(c1)CCc1cnc(N)nc1-2`, which inhibition is on record?
A: 60% (active)

Q: For `Cc1ccc2nsnc2c1S(=O)(=O)N(Cc1cc2cccc(C)c2[nH]c1=O)CC1CCCO1` (centres undefined), which inhibition is on record?
A: 10.3%

Q: Which inhibition does the source give for `NC(=O)C1=C[C@H](c2csc3ccccc23)C[C@H](OCCCCO)O1` here?
A: 63.4% (active)

Q: How did the inhibition turn out when `COC(=O)c1sc2ccccc2c1-n1cccc1C(=O)C(=O)Nc1ccc(C)cc1` was run?
A: 4.8%
